MmCpn inh = inhibitors of Methanococcus maripaludis chaperonin TRiC (MmCpn). purified Mm-Cpn ATPase, ADP Transcreener TR-FRET. Potency, µM (doses to about 76.9 µM), for inactives: at the highest dose activity, negative = inhibition, most hits filed as inhibitors. 0.031% of 330,000 active; note: potency is the fitted concentration of half-maximal effect; % is set by controls: 0 for no effect and ±100 for the full control effect; nearly all actives have a fitted effect of over 80% in size
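Eu-cryptate anti-ADP/ADP-d2 competition gives a ratio inversely related to ADP. Enzyme at 25 nM was pre-exposed to compound for 10 min, then given 10 uM ATP for 30 min, 37°C throughout.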
FUS suppressor = suppressors of FUS proteinopathy in yeast; S. cerevisiae FUS-expressing, growth rescue, OD600, 24 h; Potency, µM (highest dose often 76.6 µM), hits mostly activators; 0.24% of 390,000 active; AID 1347120;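 note: potency is the fitted concentration of half-maximal effect; plate controls were DMSO vehicle for no effect and reference control for full effect; nearly all actives have a fitted effect of over 55% in size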
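Cultures pregrown in 2.5% raffinose medium are shifted to minimal medium containing 2% galactose to express toxic FUS. Compounds are tested at several concentrations. After 24hr at 30C, growth is quantified at 600 nm absorbance.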
aSyn rescue = inhibitors of alpha-synuclein toxicity in yeast; 0.14% of 370,000 active; Potency, µM (titrated, usually from 46.1 µM), for the others: top-dose growth rescue (activation), hits mostly activators; Yeast expressing alpha-synuclein, growth rescue, BacTiter-Glo, 24 h; AID 652106; note: potency is the fitted concentration of half-maximal effect; % of control where 0% means no effect; nearly all actives have a fitted effect of over 65% in size
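Readout is rescue of growth in alpha-synuclein-expressing yeast, so inhibitors of toxicity appear as activators. Growth after 24 hr at 30 deg C in galactose medium is quantified by luminescence.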
TDP43 rescue = TDP-43 toxicity inhibition in yeast; Potency, µM (highest dose often 46.1 µM), for the others: at the top dose growth rescue (activation), usual class: activators; TDP-43 expressing yeast growth rescue, BacTiter-Glo, 24 h; 1.8% of 410,000 active; note: potency is the fitted concentration of half-maximal effect; % of control where 0% means no effect; nearly all actives have a fitted effect of over 50% in size
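Luminescence from BacTiter-Glo reports growth of TDP-43-expressing yeast after 24 hr at 30 deg C with compound. Cells were raffinose-pregrown to mid-log, then seeded in galactose medium at OD600=0.02.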
CCT modulator = changes cytosolic chaperonin activity; activity change, % (concentration not given with the values), hits read low; 0.3% of 360,000 active; AID 651819; purified chaperonin ATPase assay, HTRF ADP detection, 30 min; in the data active = activity change below about -30%; note: % is set by controls: 0 for no effect and ±100 for the full control effect
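We incubate TRiC, 40 or 20 nM final, with library compounds at 76 uM and 10 uM ATP for 30 min at 37 °C. ADP formed is detected with Transcreener HTRF reagents after 30 min at room temperature.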
Abeta rescue = A-beta toxicity reversal in yeast | yeast expressing A-beta42, growth rescue, OD600, 48 h; response scale: 0% DMSO, 100% iron-clioquinol control | Potency, µM (series often up to 46.1 µM), most hits filed as activators | 0.063% of 410,000 active; note: potency is the fitted concentration of half-maximal effect; nearly all actives have a fitted effect of over 55% in size
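Yeast growth medium received pinned compounds, then yeast cells expressing toxic A-beta were added; plates incubated at 30 C for 48 hr. Growth read as absorbance at 600 nm, normalized to DMSO and equimolar FeCl3 plus clioquinol controls.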
Active calls of the source: *; [ ] = dose if it differs, or a comment. A selection: hits, their analogues and other compounds. The true share with any hit is near 2.3%. Unless noted, calls come from the whole dose curve; as a rule, active = well fitted curve in the direction sought with a large enough effect; inconclusive = small, poorly fitted or top-dose-only effect, or another doubt; inactive = no such curve, though single readings can be large; an effect the other way counts as inactive or inconclusive.

For CC=Cc1cc(OC)c2c(c1)C(C)C(c1ccc(O)c(OC)c1)O2 (configuration not stated) the results were FUS suppressor inconclusive, aSyn rescue inconclusive, TDP43 rescue 35.5µM*, CCT modulator -3.5 and Abeta rescue inactive.
`CCc1cc(C(=O)OC)c(NC(=O)c2ccoc2C)s1` gave MmCpn inh 0.6%, FUS suppressor inactive, aSyn rescue 3.1%, TDP43 rescue 21.4%, CCT modulator -44.6* and Abeta rescue inactive.
Screening CCOc1ccc(C2=NNC(c3cccs3)=Nc3ccc(OC)cc32)cc1 returned MmCpn inh 0.2%, FUS suppressor 17.8µM*, aSyn rescue -1.0%, TDP43 rescue -36.2%, CCT modulator -1.0 and Abeta rescue inactive.
For CC[C@H](C)[C@H]1O[C@]2(CC[C@@H]1C)C[C@@H]1C[C@@H](CC=C(C)[C@@H](O[C@H]3C[C@H](OC)[C@@H](O[C@H]4C[C@H](OC)[C@@H](O)[C@H](C)O4)[C@H](C)O3)[C@@H](C)C=CC=C3CO[C@@H]4[C@H](O)C(C)=C[C@@H](C(=O)O1)[C@]34O)O2 the results were FUS suppressor 7.08µM*, aSyn rescue 24.9%, TDP43 rescue 9.8%, CCT modulator -1.0 and Abeta rescue inactive.
`CC(Oc1cccnc1[N+](=O)[O-])C(=O)Nc1ccc(Cl)cn1` (configuration not stated) gave MmCpn inh 1.4%, FUS suppressor inactive, aSyn rescue -11.5%, TDP43 rescue 14.3%, CCT modulator -1.9 and Abeta rescue inactive.
Screening CC1(c2nnnn2Cc2ccccc2)CSCC(=O)N1Cc1cccs1 (configuration not stated) returned FUS suppressor inactive.
CC(=O)Nc1ccc(NCN2C(=O)[C@@H]3[C@H]4CC[C@H](C4)[C@@H]3C2=O)cc1 was read as MmCpn inh 0.0%, aSyn rescue 0.6%, TDP43 rescue 6.31µM*, CCT modulator 2.3 and Abeta rescue inactive.
Cc1ccc(F)cc1C(=O)N1CCCCC1c1cc(C(=O)Nc2ccccc2)no1 (configuration not stated) was read as FUS suppressor inactive, aSyn rescue 11.9%, TDP43 rescue 0.0%, CCT modulator -0.5 and Abeta rescue inactive.
Screening O=c1[nH]cc(CCCc2ccccc2)c(=O)[nH]1 returned FUS suppressor inactive, aSyn rescue 0.2%, TDP43 rescue 2.0%, CCT modulator -48.9* and Abeta rescue inactive.
Screening Cc1ccc(C)c(NC(=O)c2cccc3c2-c2ccccc2C3=O)c1 returned FUS suppressor inactive.
Screening CCOC(=O)N1CCN(C(=O)C[C@@H]2C[C@]3(C(=O)OCC)CCC4=C3N(CCC4)C2=O)CC1 returned FUS suppressor inactive.
C=CCNC(=S)NNc1nc(N2CCCC2)nc(N2CCCC2)n1 was read as MmCpn inh -0.5%, FUS suppressor inactive, aSyn rescue -5.3%, TDP43 rescue -6.9%, CCT modulator -53.9* and Abeta rescue inactive.
Screening Cc1ccc(NC(=O)OC2CC3CC2[C@H]2CCCCN2[C@H]3C)cc1 (some centres not stated) returned FUS suppressor inactive.
`C#CCOCCOCCOCCNc1nc(N2CCN(C(=O)CCCCCCCCCCNC(=O)[C@H](CCC(=O)O)n3cc(CCCCCN)nn3)CC2)nc(N2CCN(C(=O)CCCCCCCCCCNC(=O)[C@@H]([C@H](C)O)n3cc(C)nn3)CC2)n1` gave MmCpn inh 0.6%, FUS suppressor 12.6µM*, aSyn rescue -9.6%, TDP43 rescue -15.6%, CCT modulator -6.1 and Abeta rescue inactive.
`CC(C)C(=O)NC(=S)/C=C1/N(C)c2ccccc2C1(C)C` gave MmCpn inh -8.8%, FUS suppressor inactive, aSyn rescue -2.0%, TDP43 rescue 35.5µM*, CCT modulator -1.9 and Abeta rescue inconclusive.
For COc1ccc2ccccc2c1-c1c(C(=O)c2ccc(Br)cc2)[nH]c(N)c1C(=O)NC1CCCCC1 the results were FUS suppressor inactive.
Screening CCOc1ccc(Nc2c3c(nc4nncn24)CCC3)cc1 returned FUS suppressor inactive, TDP43 rescue 35.5µM* and Abeta rescue inactive.
O=S(=O)(c1cccc(Cl)c1)N1CCN(c2nc(-c3ccccc3)nc3ccccc23)CC1 was read as aSyn rescue -8.5%.
For CCCS/C(N)=N/N=C/c1cc(C)ccc1O the results were MmCpn inh -0.2%, FUS suppressor inactive, aSyn rescue 4.8%, TDP43 rescue 12.4%, CCT modulator -0.4 and Abeta rescue inactive.
Screening O=C(CCl)N=c1sccn1Cc1ccc(Cl)cc1Cl returned MmCpn inh 0.5%, FUS suppressor inactive, aSyn rescue 3.3%, TDP43 rescue 21.9%[9.22 µM], CCT modulator 1.3 and Abeta rescue inactive.
Cc1ccc(C(C)NC(=S)NCc2ccc(F)cc2)c(C)c1 (configuration not stated) was read as MmCpn inh -3.6%, aSyn rescue 3.0%, TDP43 rescue inconclusive, CCT modulator 2.2 and Abeta rescue inconclusive.
CC1(C(=O)NS(=O)(=O)c2ccc(Cl)cc2)CCN1C(=O)C1(c2ccc(Cl)cc2)CCC1 (configuration not stated) was read as FUS suppressor inconclusive, aSyn rescue -27.6%, TDP43 rescue 20µM*, CCT modulator -1.4 and Abeta rescue inactive.
Cc1cc(Sc2nc(N)ncc2[N+](=O)[O-])ncn1 was read as MmCpn inh -0.4%, FUS suppressor inactive, aSyn rescue 2.8%, TDP43 rescue inconclusive, CCT modulator -2.3 and Abeta rescue inactive.
For C[C@H]1[C@H](N(C)C)CC[C@@]23CCCN2C(=O)CCC[C@@H]13 the results were FUS suppressor inactive.
For CCn1nccc1C(=O)Nc1cc(Cl)cc(Cl)c1 the results were MmCpn inh -1.0%, FUS suppressor inactive, aSyn rescue 2.5%, TDP43 rescue 20µM*, CCT modulator -2.8 and Abeta rescue inactive.
`CCc1cccc2sc(N3CCN(C(=O)C4CC4)CC3)nc12` gave FUS suppressor inactive, TDP43 rescue 11.2µM* and Abeta rescue inactive.
Screening O=C(N/N=C/c1ccncc1)c1sc2ccccc2c1Cl returned MmCpn inh 1.9%, FUS suppressor inactive, aSyn rescue -1.1%, TDP43 rescue 5.1%, CCT modulator -83.6* and Abeta rescue inactive.
`Cc1cc(C)c(NS(=O)(=O)c2cccc3cccnc23)c(C)c1` gave MmCpn inh -0.4%, FUS suppressor inactive, aSyn rescue -3.4%, TDP43 rescue 2.1%, CCT modulator 0.0 and Abeta rescue inactive.
For Cc1ccc(S(=O)(=O)N2CCCC2C(=O)N2CCc3ccccc3C2)cc1 (configuration not stated) the results were FUS suppressor inactive.

Assay outcomes from PubChem BioAssay.
